Consider twelve sequences from the supplement of paper PMC6555819.

Holding throughout (assay): PBM binding z-score (relative to random genomic background probes); higher = stronger binding; sequences stand for … in GC…GCGATTGACAGCGTAGAATGAAGG
Assay [1] relates to FXR:RXRa (NR concentration 270 nM, RXRa partner concentration 90 nM). Put shortly:
(§1)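 Probes were double-stranded and carried 34-nt variable regions with direct-repeat seeds, single-nucleotide variants, half-site ablations and random human genomic background sequences, printed on custom Agilent 4×180K protein-binding microarrays. Arrays were incubated 1 h with ligand-free nuclear receptor dimers in PBS pH 7.4, 2% milk, 0.02% Triton X-100, 1 mM DTT, 0.2 mg/mL BSA and 0.4 mg/ml salmon testes DNA. Antibodies against each partner (one per run) detected binding, and scanned fluorescence was regression-normalized. Binding z-scores use the random background probes as reference.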

Assay [2] has as its system LXRa:RXRa (NR concentration 270 nM, RXRa partner concentration 90 nM). The method in brief:
as §1

The test system of assay [3] is LXRa homodimer (NR concentration 270 nM). The method in brief:
as §1

Assay [4] has as its system LXRb:RXRa (NR concentration 270 nM, RXRa partner concentration 90 nM). Put shortly:
as §1

Assay [5] relates to LXRb homodimer (NR concentration 270 nM). Put shortly:
as §1

Assay [6] concerns PPARa:RXRa (NR concentration 270 nM, RXRa partner concentration 90 nM). The method in brief: as §1
Assay [7] concerns PPARg:RXRa (NR concentration 180 nM, RXRa partner concentration 90 nM). The method in brief: as §1
Assay [8] relates to PPARg:RXRa 270nM:90nM, anti-RXR (NR concentration 270 nM, RXRa partner concentration 90 nM). Put shortly:
as §1

Assay [9] concerns PPARg:RXRa 30nM:10nM, anti-RXR (NR concentration 30 nM, RXRa partner concentration 10 nM). The method in brief: as §1
Assay [10] deals with PPARg:RXRa 90nM:30nM, anti-RXR (NR concentration 90 nM, RXRa partner concentration 30 nM). The method in brief: as §1

For the sequence CCTCGGAGGACAGAAGGTCGGAGCTGTCCGCTTT, the PBM binding z-score was -0.221 in assay [1]; -0.259 in assay [2]; -0.611 in assay [3]; -0.529 in assay [4]; -0.931 in assay [5]; -0.47 in assay [6]. Also, the PBM binding z-score in [7] was -0.973; in assay [8] it was -0.664; in assay [9], -1.51; in assay [10], -1.26.

With CCTCCAAGGTCAAGGTCAGTGAAAGAGACTCGAA, the PBM binding z-score in [1] is 7.8; in [2], 5.56; in assay [3], 1.22; in assay [4] it was 4.56; in assay [5], 0.877; in assay [6] it was 5.99. The PBM binding z-score was found to be 6.15 in assay [7], 6.06 in assay [8], 2.76 in assay [9] and 4.75 in assay [10].

On to CCTGTTAGGTCATGGTCAGCTAATCTACAGTATG, for which the PBM binding z-score in assay [1] amounted to 4.26; in assay [2], 2.77; in [3], 0.732; in assay [4], 2.3; in assay [5], 0.739; in assay [6], 3.71. Also, the PBM binding z-score in assay [7] was 1.92; in assay [8] it was 2.38; in assay [9], 0.613; in [10], 1.33.

Turning to CCGACTCGGGCAAGGTTACCATAACGCACAGCCA, the PBM binding z-score in [1] is -0.303; in [2], 0.69; in assay [3], -0.249; in assay [4], 0.349; in assay [5], -1.13; in [6], 0.95. Besides, the PBM binding z-score in assay [7] is 1.01; in [8], 0.916; in assay [9], -0.148; in assay [10] it was -7.81e-07.

AGTCAAAGTTAACTAGGTAACGTAAGATTCAGCT: the PBM binding z-score is -0.192 in assay [1]; 0.0304 in assay [2]; -0.49 in assay [3]; -0.0459 in assay [4]; -0.318 in assay [5]; 2.16 in assay [6]. Further, the PBM binding z-score is 2.33 in assay [7], 2.5 in assay [8], 0.593 in assay [9] and 1.89 in assay [10].

For the sequence CCGACTGGGGCATAAGGTTACCCTAAGCCAGCCC, the PBM binding z-score was 0.368 in assay [1]; 0.99 in assay [2]; -0.135 in assay [3]; 0.439 in assay [4]; -1.18 in assay [5]; 1.6 in assay [6]. Moreover, the PBM binding z-score was 1.95 in [7], 3.02 in assay [8], 0.838 in assay [9] and 2.09 in [10].

Turning to GGATCGAGGGCAAAGTTGATAGCATCTGTCGACG, the PBM binding z-score was 1.65 in assay [1]; 1.21 in assay [2]; -0.00761 in assay [3]; 0.937 in assay [4]; -0.138 in [5]; 4.37 in assay [6]. The PBM binding z-score in [7] was 7.25; in assay [8] it was 7.18; in [9] it was 5.86; in assay [10] it was 8.27.

For the sequence ATCACTAGGTAAAAGTTCAGTGAATCCCGAGGAT, the PBM binding z-score turned out to be 0.841 in assay [1]; 1.47 in assay [2]; 1.23 in [3]; 0.945 in assay [4]; 0.59 in assay [5]; 4.85 in assay [6]. In addition, the PBM binding z-score was 8.25 in assay [7], 8.67 in assay [8], 7.65 in assay [9] and 9.23 in [10].

For CCTAGTTGGTCAGGAGGTCACACTCCGGATATGA, the PBM binding z-score in assay [1] worked out at 3.59; in assay [2] it was 3.48; in assay [3] it was 2.22; in assay [4], 3.31; in [5], 0.86; in [6] it was 3.98. Further, the PBM binding z-score came out at 3.28 in assay [7], 4.03 in assay [8], 1.65 in [9] and 3.38 in assay [10].

On to AATACAGGGTCATCGTAGGCCAGCGTACGCACAG, for which the PBM binding z-score in assay [1] turned out to be 7.47; in [2] it was 6.19; in assay [3], 2.61; in [4] it was 4.66; in assay [5] it was 1.23; in assay [6] it was 6.28. Moreover, the PBM binding z-score in [7] is 6.7; in assay [8], 5.95; in [9] it was 2.73; in [10], 4.61.

Turning to GCGACTGGGGCAAAGCAGGTCACCATAAGGTTGG, the PBM binding z-score was 0.839 in [1]; 1.93 in assay [2]; -0.00602 in [3]; 1.53 in assay [4]; -1.06 in [5]; 3.18 in assay [6]. In addition, the PBM binding z-score in assay [7] came out at 2.77; in [8], 2.65; in assay [9] it was 0.521; in assay [10] it was 1.7.

CTACCAAGGTGAACGAGGTCGTTGATTACTATTC: the PBM binding z-score in assay [1] is 1.79; in assay [2], 1.81; in [3], 0.142; in [4], 2.09; in assay [5] it was -0.207; in [6], 2.82. In addition, the PBM binding z-score in assay [7] is 1.45; in [8], 1.48; in [9], 0.4; in assay [10] it was 0.896.
